PubChem BioAssay AID743096 (Vanderbilt Specialized Chemistry Center, 2013)
The source made the active and inactive calls.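 The calls were made as follows: active = calcium signal above 60% of the top acetylcholine response at human muscarinic M5 receptors, as a positive modulator; inactive = the rest.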

Each compound was assayed against Muscarinic acetylcholine receptor M2 (Homo sapiens) (UniProt P08172) (assay: potentiation of ACh response at M2 – cell-based, human M2, selectivity assay for M5 PAM discovery project (AID 743096)). Settings: CHO-K1 hM2/Gqi5, calcium flux, ACh EC20 potentiation; series mostly up to 30 µM.
Muscarinic acetylcholine receptor M2 (Homo sapiens), sequence (P08172 whole entry, looked up): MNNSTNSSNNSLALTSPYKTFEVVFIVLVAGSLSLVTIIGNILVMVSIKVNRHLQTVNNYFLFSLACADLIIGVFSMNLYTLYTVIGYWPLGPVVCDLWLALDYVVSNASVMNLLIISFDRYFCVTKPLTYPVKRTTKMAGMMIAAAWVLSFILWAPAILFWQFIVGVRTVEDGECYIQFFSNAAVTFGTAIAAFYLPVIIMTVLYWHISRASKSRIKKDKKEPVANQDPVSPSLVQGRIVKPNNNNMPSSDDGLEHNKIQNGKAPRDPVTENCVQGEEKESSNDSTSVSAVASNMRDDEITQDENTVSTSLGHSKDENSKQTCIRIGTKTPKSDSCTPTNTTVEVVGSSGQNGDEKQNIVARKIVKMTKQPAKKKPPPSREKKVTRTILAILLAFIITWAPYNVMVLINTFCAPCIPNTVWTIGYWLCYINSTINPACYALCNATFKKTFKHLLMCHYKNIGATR

outcome, inactive:
CCN(Cc1ccccc1C(F)(F)F)C(=O)C1CCN(S(=O)(=O)c2ccc3[nH]ncc3c2)CC1
CCN(Cc1ccccc1Cl)C(=O)C1CCN(S(=O)(=O)c2ccc3[nH]ncc3c2)CC1
CCN(Cc1ccccc1)C(=O)C1CCN(S(=O)(=O)c2ccc3c(c2)OCCO3)CC1
CCN(Cc1ccccc1)C(=O)C1CCN(S(=O)(=O)c2ccc(OC)cc2)CC1
CCN(C(=O)C1CCN(S(=O)(=O)c2ccc3[nH]ncc3c2)CC1)[C@H](C)c1ccccc1
CCN(C(=O)C1CCN(S(=O)(=O)c2ccc(OC)cc2)CC1)[C@H](C)c1ccccc1
